Test results published in paper PMC5540273 (PLoS ONE, 2017).

Tests used:
Conditions in all cases: concentration: 1 μM,replicates: in singlicate; n = 1
WNK1 = system: WNK1
WNK2 = system: WNK2
WNK3 = system: WNK3
WNK4 = system: WNK4
YANK1 = system: T1, YANK1
T1 construct: gene STK32A

YANK2 = system: T2, YANK2
T2 construct: gene STK32B

YANK3 = system: T3, YANK3
T3 construct: gene STK32C

YES = system: T4, YES
T4 construct: gene YES1

YSK1 = system: T5, YSK1
T5 construct: gene STK25

YSK4 = system: T6, YSK4
T6 construct: gene MAP3K19

ZAK = system: ZAK
ZAP70 = system: ZAP70
p38-alpha = system: T7, p38-alpha
T7 construct: gene MAPK14

p38-beta = system: T8, p38-beta
T8 construct: gene MAPK11

p38-delta = system: p38-delta
p38-gamma = system: T9, p38-gamma
T9 construct: gene MAPK12
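Also: KINOMEscan kinase panel screen.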

Compound | %Inh (WNK1) [%] | %Inh (WNK2) [%] | %Inh (WNK3) [%] | %Inh (WNK4) [%] | %Inh (YANK1) [%] | %Inh (YANK2) [%] | %Inh (YANK3) [%] | %Inh (YES) [%] | %Inh (YSK1) [%] | %Inh (YSK4) [%] | %Inh (ZAK) [%] | %Inh (ZAP70) [%] | %Inh (p38-alpha) [%] | %Inh (p38-beta) [%] | %Inh (p38-delta) [%] | %Inh (p38-gamma) [%]
Cc1cccc(-c2nc(Nc3ccncc3)c3sccc3n2)n1 [GW869641] | 27 | 0 | 21 | 17 | 20 | 14 | 0 | 0 | 0 | 41 | 27 | 14 | 31 | 17 | 0 | 32
C[C@@H](Oc1cc(-n2cnc3cc(-c4cnn(C)c4)ccc32)sc1C(N)=O)c1ccccc1Cl [GSK580432] | 62 | 91.4 | 97.4 | 33 | 25 | 0 | 13 | 73 | 31 | 97.8 | 6 | 0 | 0 | 0 | 0 | 0
CS(=O)(=O)c1cccc(CNc2nc(Nc3ccc4c(c3)[C@@H]3C[C@@H]4CNC3=O)ncc2C(F)(F)F)c1 | 0 | 0 | 0 | 0 | 0 | 0 | 0 | 0 | 0 | 98.5 | 0 | 58 | 0 | 0 | 69 | 10
Cn1ccc2ncnc(Oc3ccc(NC(=O)Nc4cccc(C(F)(F)F)c4)c(F)c3)c21 | 0 | 0 | 0 | 7 | 0 | 0 | 1 | 0 | 0 | 68 | 18 | 1 | 12 | 20 | 0 | 62
CCn1c(-c2nonc2N)nc2cncc(Br)c21 [SB-738004] | 0 | 8 | 31 | 39 | 0 | 7 | 8 | 0 | 0 | 99.7 | 15 | 9 | 6 | 0 | 0 | 7
CC(=O)Nc1ccc(-c2cc3ncnc(SCC(=O)O)c3s2)cc1 | 2 | 0 | 0 | 2 | 0 | 0 | 26 | 0 | 11 | 50 | 40 | 2 | 12 | 1 | 29 | 0
CS(=O)c1ccc(-c2coc3ccc(-c4n[nH]c(=O)o4)cc23)cc1 (stereo not shown) | 0 | 0 | 0 | 0 | 9 | 10 | 0 | 0 | 7 | 55 | 0 | 1 | 10 | 9 | 0 | 0
Cc1n[nH]c2cc(Nc3ccnc(Nc4cccc(CN5CCOCC5)c4)n3)ccc12 [GW682569] | 8 | 19 | 21 | 32 | 9 | 0 | 3 | 22 | 10 | 90 | 14 | 17 | 11 | 0 | 28 | 0
COc1cccc(OC)c1C(=O)Nc1cccc(-c2nn3ccccc3c2-c2ccnc(Nc3cccc(F)c3)n2)c1 [GSK361065] | 0 | 0 | 0 | 0 | 0 | 11 | 0 | 36 | 1 | 0 | 66 | 0 | 21 | 90 | 11 | 24
C[C@@H](Oc1cc(-n2cnc3ccc(-c4ccncc4)cc32)sc1C(N)=O)c1ccccc1Cl [GSK483724] | 46 | 63 | 79 | 51 | 18 | 1 | 28 | 16 | 2 | 68 | 21 | 61 | 1 | 0 | 39 | 0
O=C(NCC1CC1)c1ccc(-c2cc(C(=O)NC3CC3)ccc2F)cc1 [GW810445] | 0 | 24 | 11 | 10 | 0 | 0 | 0 | 0 | 3 | 6 | 0 | 0 | 55 | 0 | 0 | 29
O=C(Nc1cccc(Oc2ccc3nccn3n2)c1)Nc1cccc(C(F)(F)F)c1 | 0 | 0 | 0 | 20 | 0 | 0 | 0 | 0 | 0 | 96.1 | 97.8 | 3 | 17 | 12 | 0 | 19
CC(=O)c1c(-c2ccncc2)[nH]c(-c2ccncc2)c1C [GW493036] | 14 | 0 | 50 | 62 | 0 | 0 | 9 | 17 | 0 | 78 | 34 | 48 | 34 | 0 | 49 | 19
